# Glyco luc inh: increase of ERlucT glycosylation luciferase signal, primary screen, N-linked glycosylation inhibitor project, D54 ERlucT cells, luminescence, set 2 | D54 ERlucT glycosylation luciferase reporter, 24 h; percent of 100 nM tunicamycin response | 360,000 tested, 0.23% active | reporter increase, % at 12.5 µM;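 active = mean luciferase reporter signal, scaled so untreated is 0 and the glycosylation-blocking control 100, at or above a set limit in every replicate; inconclusive = mean reaches the limit but not every replicate does; inactive = mean below the limit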;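 note: luciferase carries N-glycosylation sites so blocking glycosylation raises the light; 0% = median of neutral control wells and 100% = median of 100 nM tunicamycin wells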
# ABCB6 inh 2: ABCB6 transporter inhibitors, primary screen, K562-ABCB6 cells, flow cytometry, MLPCN library; ATP-binding cassette sub-family B member 6 (Homo sapiens), Q9NP58; K562-ABCB6 porphyrin accumulation, 1 h; hits give low values; fluorescence ratio to DMSO, % at 10 µM; 360,000 tested, 0.19% active;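 active = fluorescence ratio to DMSO below 75%, the collection mean minus 3 SD; inconclusive = too few cells collected in the well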;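 note: signal is porphyrin accumulated inside mitochondria; 100% equals median channel fluorescence of DMSO control wells; lower ratio means ABCB6 inhibition with less porphyrin fluorescence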
# Target sequence (Q9NP58 whole entry, looked up): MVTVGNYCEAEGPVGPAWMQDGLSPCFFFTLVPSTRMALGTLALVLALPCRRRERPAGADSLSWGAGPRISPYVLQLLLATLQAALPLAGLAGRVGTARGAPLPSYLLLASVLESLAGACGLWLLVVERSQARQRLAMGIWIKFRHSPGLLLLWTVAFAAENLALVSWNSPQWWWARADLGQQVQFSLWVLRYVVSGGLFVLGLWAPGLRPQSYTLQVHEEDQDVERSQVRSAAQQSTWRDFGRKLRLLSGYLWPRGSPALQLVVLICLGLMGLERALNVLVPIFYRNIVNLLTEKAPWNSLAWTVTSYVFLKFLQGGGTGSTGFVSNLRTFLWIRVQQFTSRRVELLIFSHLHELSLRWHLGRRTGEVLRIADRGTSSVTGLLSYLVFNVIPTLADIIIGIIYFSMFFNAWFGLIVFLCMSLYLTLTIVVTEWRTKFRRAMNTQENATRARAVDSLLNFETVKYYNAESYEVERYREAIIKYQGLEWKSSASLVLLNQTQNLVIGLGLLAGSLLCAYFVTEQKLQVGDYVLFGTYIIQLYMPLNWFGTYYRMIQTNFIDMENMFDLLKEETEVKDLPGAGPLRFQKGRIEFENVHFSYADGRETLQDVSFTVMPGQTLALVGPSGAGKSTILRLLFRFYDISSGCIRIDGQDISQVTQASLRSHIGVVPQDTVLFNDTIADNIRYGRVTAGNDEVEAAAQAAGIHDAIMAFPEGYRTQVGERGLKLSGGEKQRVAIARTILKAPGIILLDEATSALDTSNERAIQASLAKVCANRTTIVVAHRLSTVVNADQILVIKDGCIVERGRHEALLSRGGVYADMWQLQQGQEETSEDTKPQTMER
# Myeloid diff MLP: induction of myeloid progenitor differentiation, primary screen, cell-based, flow cytometry, MLPCN library; calls only at 10 µM; ER-HoxA9 myeloid progenitors, lysozyme-GFP differentiation; 360,000 tested, 1% active;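 active = normalized GFP-positive differentiation at or above the plate's own cutoff, the solvent-only control mean plus 3 SD; inconclusive = no clear call, values can overlap the other calls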;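 note: cells exposed to compound for four days before flow analysis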
# Vif inh: HIV Vif self-association inhibitors, primary screen, imaging, HEK293T, single point; AID 602346, 2012; HEK293T cells, Vif self-association by quenched fluorescence, 24 h; inhibition, % at 7.49 µM; 340,000 tested, 0.35% active; in the data active = inhibition above about 50%, passing the limit was not always enough; inconclusive = no clear call, values can overlap the other calls; inactive = below about 31%
# RAD54 inh: inhibitors of human RAD54 branch migration, primary screen, biochemical, fluorescence, single point; AID 602329, 2012; DNA repair and recombination protein RAD54-like (Homo sapiens), Q92698; inhibition, % at 10.4 µM; RAD54 Holliday junction branch migration, FAM/BHQ fluorescence; 360,000 tested, 0.14% active;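 active = mean normalized replicate activity at least 40 and at least half of replicates scoring 40 or more; inconclusive = only one of the two criteria met; inactive = mean below 40 and under half of replicates reaching 40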;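 note: 0% = median of neutral control wells and 100% = median of positive control wells; inhibitors cause a drop in the FAM fluorescence signal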
# Starred values were filed as active, the others as inactive; i = inactive; u = inconclusive; x = not tested or not shown; + = active, no number. This is a sample that favours compounds with a hit; in the whole collection about 1.6% have one here.
SMILES,Glyco luc inh,ABCB6 inh 2,Myeloid diff MLP,Vif inh,RAD54 inh
COc1cc([N+](=O)[O-])ccc1-c1ccc(/C=N/NC(N)=O)o1,1.0,145.0,+,23.8,-10.3
COc1ccc(/C=N/Nc2ccc([N+](=O)[O-])cc2)cc1Cn1cc([N+](=O)[O-])cn1,-2.4,131.0,i,98.3*,-3.5
COCC(=O)N1C[C@@H](C)[C@@H](OC)CN(C)C(=O)c2cc(NC(=O)c3ccc(OC)cc3)ccc2OC[C@@H]1C,x,x,x,x,2.6
CCN(CC(=O)Nc1ccccc1OC)CC(=O)Nc1ccccc1-c1ccccc1,22.6,106.0,i,-0.6,x
O=C(Cc1ccccc1)N/N=C/C=C/c1ccccc1[N+](=O)[O-],-1.7,93.0,i,-6.9,2.8
CC(C)(C)NCC(O)COc1c(F)cc(Br)cc1F (stereo unspecified),-1.9,97.0,i,-0.6,3.9
O=C(NCCN1CCOCC1)c1cc(-c2ccc(F)cc2)nc2ccccc12,0.3,90.0,i,x,x
O=C(/C=C/c1cccc([N+](=O)[O-])c1)c1ccc2c(c1)OCCO2,31.3*,97.0,i,3.4,x
C[C@H](CO)N1C[C@H](C)[C@@H](CN(C)C(=O)Nc2ccc(C(F)(F)F)cc2)OCCCC[C@H](C)Oc2ccc(NC(=O)Nc3cccc4ccccc34)cc2C1=O,x,x,x,x,-0.9
CCc1ccc(S(=O)(=O)Nc2ccc(-c3ccc4nnc(C)n4n3)cc2)s1,4.8,100.0,i,69.6*,4.3
C[C@H](CO)N1C[C@H](C)[C@@H](CN(C)S(=O)(=O)c2ccc3ccccc3c2)OCc2cnnn2CCCC1=O,1.0,94.0,+,5.6,-2.9
c1ccc2c(c1)nc(N1CCOCC1)c1c3ccccc3[nH]c21,38.9*,89.0,i,5.8,x
COCC(=O)N(C)C[C@H]1Oc2cc(C#CC(C)C)ccc2S(=O)(=O)N([C@@H](C)CO)C[C@H]1C,x,x,x,x,11.1
O=C(C[C@H]1C[C@@H]2c3cc(NC(=O)Nc4ccccc4F)ccc3O[C@@H]2[C@H](CO)O1)NCC(F)(F)F,x,x,x,x,-1.7
CCn1c(SCC(=O)c2c[nH]c3ccccc23)nc2cc(S(=O)(=O)N3CCOCC3)ccc21,-2.9,116.0,+,19.0,x
O=C1C(=Cc2cccc(O)c2O)SC(=S)N1CCCN1CCOCC1,0.6,101.0,+,0.2,-9.6
COc1ccc(S(=O)(=O)N[C@H]2C=C[C@H](CC(=O)NCCc3ccncc3)O[C@@H]2CO)cc1,x,x,x,x,1.8
CCOC(=O)C1=C(C)N=c2sc(=Cc3cc(Cl)c(OCC(=O)O)c(Cl)c3)c(=O)n2C1c1cccc(OC)c1 (stereo unspecified),1.0,115.0,+,-8.8,8.2
CO[C@@H]1CN(C)C(=O)c2ccc(NC(=O)Nc3cc(F)ccc3F)cc2OC[C@@H](C)N(C(=O)c2cnccn2)C[C@H]1C,x,x,x,x,-3.3
CCCCNC(=O)c1cc(-c2ccc(F)cc2)on1,37.0*,100.0,i,9.1,-0.7
O=C(NCc1ccccc1Br)c1cccc2c1C(=O)c1ccc(N3CCC(Cc4ccccc4)CC3)cc1S2(=O)=O,-3.4,188.0,+,-0.8,-105.4
CSc1nsc(/C=C/Nc2ccc(O)cc2C)c1C#N,1.6,173.0,+,6.8,-2.7
COc1ccc(NC(=O)c2onc(C)c2Cl)cc1,0.9,101.0,i,1.9,-5.8
C=CCNc1nc(NCCCN2CCCC2=O)c2sc(-c3ccccc3)cc2n1,2.8,102.0,i,-2.0,-9.8
O=C(c1ccc(Br)cc1)c1cc([N+](=O)[O-])ccc1N1CCCCC1,3.8,98.0,u,62.8*,1.4
SMILES,Glyco luc inh,ABCB6 inh 2,Myeloid diff MLP,Vif inh,RAD54 inh
CN1CCN(C(=O)C[C@H]2CC[C@@H](NC(=O)Cc3ccccn3)[C@H](CO)O2)CC1,x,x,x,x,2.2
CCOC(=O)c1c(NC(=O)CCN2CCOCC2)sc2c1CC(C)(C)OC2,-0.3,95.0,i,9.5,x
CC1=C/C(=N\OC(=O)/C=C/c2ccccc2)C(C)=CC1=O,-2.9,97.0,+,-0.1,5.6
CC1=C(C(=O)N(C(C)C)C(C)C)CC(CC(=O)NCCCCc2ccccc2)C(=O)N1Cc1ccc(C(C)(C)C)cc1 (stereo unspecified),-2.1,88.0,+,x,5.8
CC(CN)(NS(=O)(=O)c1ccccc1)c1ccccc1 (stereo unspecified),-1.2,104.0,i,66.3*,4.0
CCc1ccc(NC(=O)Cn2c(=O)n(CCC(=O)NC3CCN(Cc4ccccc4)CC3)c(=O)c3ccccc32)cc1,37.7*,95.0,i,17.9,-5.7
COc1cc([N+](=O)[O-])ccc1-c1ccc(/C=N/NC(=O)OC(C)(C)C)o1,4.1,102.0,i,10.7,3.9
CCCNC(=O)c1ccc(SCC(=O)N(CC)CC)c([N+](=O)[O-])c1,0.5,105.0,i,65.4*,1.7
CNC(=O)/C(C#N)=C1/SC(Cc2ccc(F)cc2)C(=O)N1c1ccccc1 (stereo unspecified),0.3,97.0,i,-0.5,x
COc1cc(C2NC(=O)c3ccccc3O2)ccc1OC(C)C (stereo unspecified),2.1,99.0,+,-1.8,3.6
Nc1ncnc2c1ncn2C1OC(COP(=O)(O)O)C(O)C1O (stereo unspecified),2.2,101.0,i,65.6*,2.4
CCC(=O)Nc1ccc(-c2nnc(SCc3ccc(C(=O)Nc4nccs4)cc3)n2CC)cc1,2.1,98.0,i,67.3*,-3.8
C[C@H]1CN([C@@H](C)CO)C(=O)Cc2cc(NS(=O)(=O)c3ccccc3)ccc2O[C@@H]1CN(C)Cc1ccncc1,x,x,x,x,0.4
C#CCOCCOCCOCCNc1nc(N2CCN(C(=O)[C@H](CCCN=C(N)N)n3cc(C(N)[C@@H](C)CC)nn3)CC2)nc(N2CCN(C(=O)[C@H](CCC(=O)O)n3cc([C@@H](N)CC(N)=O)nn3)CC2)n1 (stereo partly specified),1.6,100.0,+,x,-6.9
COc1ccccc1N(CC(=O)N/N=C/c1ccc(OCC(=O)NCc2ccco2)cc1)S(=O)(=O)c1ccc(C)cc1,-8.9,75.0,i,8.2,-5.1
CN(c1ccccc1)S(=O)(=O)c1ccc(NC(=O)c2nc(S(C)(=O)=O)ncc2Cl)cc1,-18.7,40.0*,u,-15.7,-5.6
CCOC(=O)COc1ccc(S(=O)(=O)c2ccc(OCC(=O)OCC)cc2)cc1,3.7,95.0,i,120.2*,-4.0
COc1ccccc1CNC(=O)CSC1=NCCS1,0.6,105.0,i,58.3*,-8.3
CN(C)C(CNC(=O)CSc1nc2sc3c(c2c(=O)n1C)CCCC3)c1ccccc1 (stereo unspecified),33.2*,104.0,i,-1.9,5.3
COC(=O)c1c(NC(=O)c2ccc(OC(C)C)cc2)sc2c1CC(C)(C)NC2(C)C,0.3,102.0,+,28.5,6.2

# Screens (PubChem)
